PubChem BioAssay (NCI)
This is part of a sample that, as a whole, favours compounds with a hit. Of some 83,000 tested, about 20% had one in any assay.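 In brief: 96-well plates, 48 h treatment, single concentration, percent growth endpoint.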 The source made the active and inactive calls. The calls were made as follows: active = growth percent below 10; inactive = the rest.

Experiments:
Assay in all cases: NCI-60 one-dose screen, 48 h (100 = growth as untreated, 0 = no growth, -100 = all killed)
Details in all cases: 10 µM unless noted
[1] = system: SK-MEL-2 melanoma
[2] = system: EKVX NSCLC
[3] = system: SN12C renal
[4] = system: UO-31 renal
[5] = system: TK-10 renal
[6] = system: ACHN renal
[7] = system: CAKI-1 renal
[8] = system: A498 renal
[9] = system: CCRF-CEM leukemia
[10] = system: MOLT-4 leukemia
[11] = system: RPMI-8226 leukemia
[12] = system: OVCAR-8 ovarian
[13] = system: OVCAR-5 ovarian
[14] = system: OVCAR-4 ovarian
[15] = system: SK-OV-3 ovarian
[16] = system: IGROV1 ovarian
[17] = system: OVCAR-3 ovarian
[18] = system: HS 578T breast
[19] = system: NCI/ADR-RES ovarian

Measured: growth

CCN=C1C=CC(=C(c2ccc(N)cc2)c2ccc(N(CC)CC)c(C)c2)C=C1
active: [1] -15.3% | [3] -14% | [4] 3.22% | [6] -2.24% | [8] -26.5% | [9] -19.5% | [10] -4.13% | [11] -30.8% | [12] 1.54% | [15] 6.51% | [17] -28.9% | [18] -24.6%
inactive: [2] 10.6% | [5] 15.4% | [7] 14.1% | [13] 18.2% | [14] 24.2% | [16] 11.6% | [19] 67.7%

COc1cccc(-c2nn(C(C)(C)C)cc2-c2ccnc(NCCCNS(=O)(=O)c3ccc(C)cc3)c2)c1
inactive: [1] 108% | [2] 100% | [3] 103% | [4] 85.3% | [5] 98.8% | [6] 102% | [7] 92.8% | [8] 94% | [9] 94.6% | [10] 103% | [11] 99.3% | [12] 103% | [13] 105% | [14] 103% | [15] 113% | [16] 111% | [17] 122% | [18] 103% | [19] 98.4%

O=C(C(=O)c1ccc2c(c1)OCO2)c1ccc2c(c1)OCO2
inactive: [1] 112% | [2] 124% | [3] 107% | [4] 100% | [5] 105% | [6] 111% | [7] 107% | [8] 98.1% | [9] 95.6% | [10] 117% | [11] 101% | [12] 95.3% | [13] 109% | [14] 99.8% | [15] 114% | [16] 124% | [17] 105% | [18] 96.3% | [19] 117%

C#CCOc1ccc2ncnc(N3CCN(C(=O)CCl)CC3)c2c1
inactive: [1] 87.6% [8.25 µM] | [2] 96.7% [8.25 µM] | [3] 40.7% [8.25 µM] | [4] 75.5% [8.25 µM] | [5] 99.1% [8.25 µM] | [7] 109% [8.25 µM] | [8] 110% [8.25 µM] | [9] 10.7% [8.25 µM] | [10] 67.1% [8.25 µM] | [11] 92.9% [8.25 µM] | [12] 72.2% [8.25 µM] | [13] 93.3% [8.25 µM] | [14] 63.8% [8.25 µM] | [15] 68.6% [8.25 µM] | [17] 78.7% [8.25 µM] | [18] 94.6% [8.25 µM] | [19] 98.5% [8.25 µM]
active: [6] -54.7% [8.25 µM] | [16] -30.9% [8.25 µM]

COc1cccc(-c2nn(C(C)(C)C)cc2-c2ccnc(NCCCNS(=O)(=O)c3cccc4ccccc34)c2)c1
inactive: [1] 111% | [2] 98.9% | [3] 103% | [4] 91.1% | [5] 101% | [6] 107% | [7] 96.6% | [8] 76.9% | [9] 102% | [10] 104% | [11] 103% | [12] 103% | [13] 104% | [14] 101% | [15] 110% | [16] 110% | [17] 108% | [18] 101% | [19] 101%

O=C1NC(=S)NC(=O)C1CC(=O)n1c(-c2ccccc2)nc2ccccc21
inactive: [1] 110% | [2] 82.4% | [3] 95.8% | [4] 73.5% | [5] 143% | [6] 86.6% | [7] 77.2% | [8] 89% | [9] 110% | [10] 99.9% | [11] 108% | [12] 95.3% | [13] 99.5% | [14] 98.1% | [15] 90.4% | [16] 84.2% | [17] 103% | [18] 98.9% | [19] 104%

Cc1nc2ccccc2n1C(=O)C[C@@H]1NC(=S)NC1=O
inactive: [1] 113% | [2] 93.6% | [3] 103% | [4] 78.3% | [5] 90.9% | [6] 96.5% | [7] 91.5% | [8] 94.9% | [9] 109% | [10] 100% | [11] 111% | [12] 93.6% | [13] 85.6% | [14] 101% | [15] 100% | [16] 94.8% | [17] 108% | [18] 104% | [19] 101%

O=C(N=Nc1c(O)[nH]c2ccccc12)c1cc(-c2ccccc2)on1
inactive: [1] 108% | [2] 92% | [3] 96% | [4] 85.4% | [5] 123% | [6] 97.2% | [7] 86.7% | [8] 103% | [9] 107% | [10] 104% | [11] 112% | [12] 102% | [13] 99.8% | [14] 104% | [15] 116% | [16] 104% | [17] 111% | [18] 96.7% | [19] 105%

CC1(C)CC[C@]2(C(=O)Nc3ccccn3)CC[C@]3(C)C(=CC[C@@H]4[C@@]5(C)C/C(=C/c6cccnc6)C(=O)C(C)(C)[C@@H]5CC[C@]43C)[C@H]2C1
inactive: [1] 63.9% | [2] 42.5% | [3] 32.6% | [4] 37.4% | [5] 68.9% | [6] 26.5% | [7] 36.3% | [8] 39.9% | [9] 20.9% | [10] 13.2% | [11] 13.3% | [12] 29.3% | [14] 26.7% | [15] 74% | [16] 52.8% | [17] 35.4% | [18] 63.4% | [19] 42.2%

Cc1ccc(OC(=O)c2ccc(Cl)cc2)cc1
inactive: [1] 103% | [2] 99.1% | [3] 95.9% | [4] 102% | [5] 98.2% | [6] 95.6% | [7] 81.8% | [8] 114% | [9] 55.9% | [10] 113% | [11] 92.4% | [12] 96.7% | [14] 79.8% | [15] 116% | [16] 116% | [17] 99.9% | [18] 110% | [19] 107%

C[n+]1ccccc1/C=C/c1ccc2cccc(O)c2n1
inactive: [1] 103% | [2] 32% | [3] 91.8% | [4] 57.9% | [5] 109% | [6] 102% | [7] 57.3% | [8] 63.9% | [9] 103% | [10] 95.2% | [11] 105% | [12] 100% | [13] 51.5% | [14] 112% | [15] 39.1% | [16] 105% | [17] 112% | [18] 108% | [19] 109%

CN(C)S(=O)(=O)c1cccc(-c2nc3sc4c(c3c(=O)[nH]2)CCCC4)c1
inactive: [1] 36.9% | [2] 56.1% | [3] 28.3% | [4] 29.6% | [6] 96.5% | [7] 65.5% | [9] 35.5% | [10] 56.9% | [12] 13.4% | [13] 23.3% | [16] 32.1% | [17] 19.5% | [19] 29.5%
active: [5] -20.5% | [8] -29.8% | [14] -56.4% | [15] 7.06% | [18] -4.53%

COc1ccc(/C=C(\C#N)C(=O)Nc2cccc(Nc3nc(SC)nc(-c4cccc([N+](=O)[O-])c4)c3C#N)c2)cc1OC
inactive: [1] 113% | [2] 88.2% | [3] 96.5% | [4] 88.3% | [5] 176% | [6] 93.8% | [7] 92.7% | [8] 102% | [9] 87.7% | [10] 93.1% | [11] 83.8% | [12] 102% | [13] 96.6% | [14] 91.1% | [15] 99% | [16] 74.7% | [18] 104% | [19] 104%

O=C(O)COc1ccc(Cl)cc1C1CCCCC1
inactive: [1] 103% | [2] 117% | [3] 98.5% | [4] 87.6% | [5] 101% | [6] 107% | [7] 99.4% | [8] 90.2% | [9] 92.1% | [10] 87.9% | [11] 102% | [12] 103% | [13] 107% | [14] 109% | [15] 107% | [16] 117% | [17] 115% | [18] 105% | [19] 104%

CC1=CC(=NN=c2cc(C)n([O-])c(C)c2)C=C(C)[N+]1=O
inactive: [1] 84.7% | [2] 110% | [3] 92.1% | [4] 85.7% | [5] 85.8% | [6] 110% | [7] 98.2% | [8] 124% | [9] 91.7% | [10] 81.7% | [12] 86.2% | [13] 110% | [14] 78% | [15] 111% | [16] 89.2% | [17] 110% | [18] 98.8% | [19] 111%
